# Experimental data reported in the supplement of paper PMC10849652.
# About 8,800 targets were measured; listed, in parts, are those with a hit and a random draw of the rest. About 0.5% of all pairs of compound and target were hits. Unmarked numbers belong to inactive results.
# What was measured:
# Test in all cases: log2 fold change, soluble protein after heating vs DMSO (PISA); higher = thermal stabilisation; K562 lysate, 10 uM; active = over 0.2 and 3.5 SD of the protein, either way, in both replicates (recomputed)
# alvocidib = compound: CN1CC[C@H](c2c(O)cc(O)c3c(=O)cc(-c4ccccc4Cl)oc23)[C@H](O)C1 [alvocidib]
# How it was run: (§1)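 Dounce homogenisation of K562 pellets in PBS pH 7.4 with 1 mM MgCl2 produced a crude extract, used at 1 mg/mL protein. Exposure to 10 μM compound lasted 30 min, and aliquots were then heated for 3 min across 48°C-58°C, pooled and brought to 0.5% NP-40 at 4°C. The supernatant after 21,000xg for 90 min was quantified by TMTpro 16plex LC-MS/MS with channel sums equalised. Duplicate values are given as log-two fold change in thermal stability relative to solvent controls.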
# Tubastatin A = compound: CN1CCc2c(c3ccccc3n2Cc2ccc(C(=O)NO)cc2)C1 [Tubastatin A]
# How it was run: as §1
# [1] = compound: CNC(=O)C1=CC=CC=C1NC2=NC(=NC=C2Cl)NC3=C(C=C(C=C3)N4CCOCC4)OC
# How it was run: as §1
# defactinib = compound: CNC(=O)c1ccc(Nc2ncc(C(F)(F)F)c(NCc3nccnc3N(C)S(C)(=O)=O)n2)cc1 [defactinib]
# How it was run: as §1
# [2] = compound: CNc1nc(-c2ccc3c(N)n[nH]c3c2)cc(N2C[C@@H](C(=O)NC3CCCCC3)CC[C@H]2C)n1
# How it was run: as §1
# encorafenib = compound: COC(=O)N[C@@H](C)CNc1nccc(-c2cn(C(C)C)nc2-c2cc(Cl)cc(NS(C)(=O)=O)c2F)n1 [encorafenib]
# How it was run: as §1
# [3] = compound: COC(=O)[C@H](CCSC)NC(=O)C1=C(C=C(C=C1)NC[C@H](CS)N)C2=CC=CC=C2
# How it was run: as §1
# alisertib = compound: COc1cc(Nc2ncc3c(n2)-c2ccc(Cl)cc2C(c2c(F)cccc2OC)=NC3)ccc1C(=O)O [alisertib]
# How it was run: as §1
# [4] = compound: COc1cc2nc(-c3cc(F)ccc3O)nc(N[C@@H]3CNC[C@H]3C(C)(C)O)c2cc1OC
# How it was run: as §1
# gefitinib = compound: COc1cc2ncnc(Nc3ccc(F)c(Cl)c3)c2cc1OCCCN1CCOCC1 [gefitinib]
# How it was run: as §1
# lapatinib = compound: CS(=O)(=O)CCNCc1ccc(-c2ccc3ncnc(Nc4ccc(OCc5cccc(F)c5)c(Cl)c4)c3c2)o1 [lapatinib]
# How it was run: as §1
# pictilisib = compound: CS(=O)(=O)N1CCN(Cc2cc3nc(-c4cccc5[nH]ncc45)nc(N4CCOCC4)c3s2)CC1 [pictilisib]
# How it was run: as §1
# crizotinib = compound: C[C@@H](Oc1cc(-c2cnn(C3CCNCC3)c2)cnc1N)c1c(Cl)ccc(F)c1Cl [crizotinib]
# How it was run: as §1
# [5] = compound: C[C@H](C1=CC=C(C=C1)C(=O)NC2=C3C=CNC3=NC=C2)N
# How it was run: as §1
# duvelisib = compound: C[C@H](Nc1ncnc2nc[nH]c12)c1cc2cccc(Cl)c2c(=O)n1-c1ccccc1 [duvelisib]
# How it was run: as §1
# gandotinib = compound: Cc1cc(Nc2cc(CN3CCOCC3)c3nc(C)c(Cc4ccc(Cl)cc4F)n3n2)n[nH]1 [gandotinib]
# How it was run: as §1
# tozasertib = compound: Cc1cc(Nc2cc(N3CCN(C)CC3)nc(Sc3ccc(NC(=O)C4CC4)cc3)n2)n[nH]1 [tozasertib]
# How it was run: as §1
# doramapimod = compound: Cc1ccc(-n2nc(C(C)(C)C)cc2NC(=O)Nc2ccc(OCCN3CCOCC3)c3ccccc23)cc1 [doramapimod]
# How it was run: as §1
# bafetinib = compound: Cc1ccc(NC(=O)c2ccc(CN3CC[C@H](N(C)C)C3)c(C(F)(F)F)c2)cc1Nc1nccc(-c2cncnc2)n1 [bafetinib]
# How it was run: as §1
# [6] = compound: Cc1cccc(CC(=O)N2CCc3c2ccc(-c2cn(C)c4ncnc(N)c24)c3F)n1
# How it was run: as §1
# Chain of UniProt Q5HYI8 (Q5HYI8 whole entry, looked up): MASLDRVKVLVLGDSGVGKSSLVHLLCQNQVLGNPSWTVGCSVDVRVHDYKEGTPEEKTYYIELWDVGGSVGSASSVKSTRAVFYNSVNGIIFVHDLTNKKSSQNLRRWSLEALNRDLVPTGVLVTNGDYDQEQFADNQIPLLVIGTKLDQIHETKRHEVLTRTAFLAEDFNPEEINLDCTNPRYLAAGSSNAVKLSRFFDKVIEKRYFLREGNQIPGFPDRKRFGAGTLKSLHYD
# Chain of UniProt Q9UL25 (Q9UL25 whole entry, looked up): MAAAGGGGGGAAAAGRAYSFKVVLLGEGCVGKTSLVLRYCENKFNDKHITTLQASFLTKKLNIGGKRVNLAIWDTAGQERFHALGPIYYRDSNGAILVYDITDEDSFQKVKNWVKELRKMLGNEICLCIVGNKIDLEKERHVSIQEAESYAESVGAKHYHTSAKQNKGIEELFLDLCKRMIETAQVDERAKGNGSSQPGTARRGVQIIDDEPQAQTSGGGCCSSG
# Chain of UniProt P04049 (P04049 whole entry, looked up): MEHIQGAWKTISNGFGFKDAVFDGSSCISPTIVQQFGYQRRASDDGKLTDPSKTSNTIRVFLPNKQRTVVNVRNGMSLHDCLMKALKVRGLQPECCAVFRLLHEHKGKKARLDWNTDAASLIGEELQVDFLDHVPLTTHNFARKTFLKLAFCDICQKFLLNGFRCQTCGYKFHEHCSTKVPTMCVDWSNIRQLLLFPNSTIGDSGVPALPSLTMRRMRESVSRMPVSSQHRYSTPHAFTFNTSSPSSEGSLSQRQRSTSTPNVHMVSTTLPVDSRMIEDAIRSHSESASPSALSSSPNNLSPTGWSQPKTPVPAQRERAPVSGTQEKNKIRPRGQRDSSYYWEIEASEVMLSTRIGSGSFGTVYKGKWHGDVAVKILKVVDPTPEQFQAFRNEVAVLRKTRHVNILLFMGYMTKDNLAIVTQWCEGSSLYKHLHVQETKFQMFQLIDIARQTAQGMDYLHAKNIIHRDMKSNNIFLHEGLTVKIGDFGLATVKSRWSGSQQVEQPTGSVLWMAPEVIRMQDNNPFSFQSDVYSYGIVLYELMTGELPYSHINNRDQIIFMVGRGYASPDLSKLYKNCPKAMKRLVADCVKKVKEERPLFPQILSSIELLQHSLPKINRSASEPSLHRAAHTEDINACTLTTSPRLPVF
# Chain of UniProt Q6UVJ0 (Q6UVJ0 whole entry, looked up): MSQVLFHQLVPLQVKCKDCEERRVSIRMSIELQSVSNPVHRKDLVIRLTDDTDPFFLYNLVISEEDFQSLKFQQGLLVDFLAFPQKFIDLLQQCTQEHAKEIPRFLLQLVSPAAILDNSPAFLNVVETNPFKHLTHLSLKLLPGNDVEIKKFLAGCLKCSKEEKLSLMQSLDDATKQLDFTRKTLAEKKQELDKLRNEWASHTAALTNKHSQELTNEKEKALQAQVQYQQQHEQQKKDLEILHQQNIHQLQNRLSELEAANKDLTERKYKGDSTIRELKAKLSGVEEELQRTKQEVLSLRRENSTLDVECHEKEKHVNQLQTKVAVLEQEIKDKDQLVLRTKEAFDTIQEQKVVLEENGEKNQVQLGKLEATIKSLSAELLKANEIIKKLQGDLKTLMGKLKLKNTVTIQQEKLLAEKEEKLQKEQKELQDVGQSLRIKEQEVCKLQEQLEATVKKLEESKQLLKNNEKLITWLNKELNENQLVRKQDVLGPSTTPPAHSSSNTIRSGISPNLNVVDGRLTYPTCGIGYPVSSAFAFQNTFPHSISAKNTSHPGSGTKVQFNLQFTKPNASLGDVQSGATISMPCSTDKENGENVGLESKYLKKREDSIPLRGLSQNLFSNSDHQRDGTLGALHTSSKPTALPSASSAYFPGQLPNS
# Chain of UniProt Q02094 (Q02094 whole entry, looked up): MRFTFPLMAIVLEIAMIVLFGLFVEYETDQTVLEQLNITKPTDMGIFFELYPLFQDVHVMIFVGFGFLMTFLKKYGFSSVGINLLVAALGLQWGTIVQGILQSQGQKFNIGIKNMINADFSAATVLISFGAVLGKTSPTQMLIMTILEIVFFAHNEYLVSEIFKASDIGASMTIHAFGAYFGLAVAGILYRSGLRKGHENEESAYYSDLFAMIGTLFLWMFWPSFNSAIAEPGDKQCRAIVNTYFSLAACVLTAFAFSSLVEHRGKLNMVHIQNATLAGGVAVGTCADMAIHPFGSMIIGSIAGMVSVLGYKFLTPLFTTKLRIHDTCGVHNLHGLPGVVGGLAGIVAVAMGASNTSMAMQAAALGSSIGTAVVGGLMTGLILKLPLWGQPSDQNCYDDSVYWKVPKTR
# Chain of UniProt Q9P0P0 (Q9P0P0 whole entry, looked up): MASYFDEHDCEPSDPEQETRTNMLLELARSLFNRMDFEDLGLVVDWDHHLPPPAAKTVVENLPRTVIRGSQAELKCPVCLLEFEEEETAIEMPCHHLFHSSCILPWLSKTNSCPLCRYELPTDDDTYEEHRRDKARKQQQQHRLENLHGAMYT
# Chain of UniProt O43819 (O43819 whole entry, looked up): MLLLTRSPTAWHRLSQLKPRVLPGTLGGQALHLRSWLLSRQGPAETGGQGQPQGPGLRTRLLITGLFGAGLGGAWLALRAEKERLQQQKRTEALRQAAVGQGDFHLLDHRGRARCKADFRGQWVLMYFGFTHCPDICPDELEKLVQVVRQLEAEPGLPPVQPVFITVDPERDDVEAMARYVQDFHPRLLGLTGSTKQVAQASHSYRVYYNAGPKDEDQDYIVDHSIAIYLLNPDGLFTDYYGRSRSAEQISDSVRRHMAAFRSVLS
# Chain of UniProt Q9Y6B6 (Q9Y6B6 whole entry, looked up): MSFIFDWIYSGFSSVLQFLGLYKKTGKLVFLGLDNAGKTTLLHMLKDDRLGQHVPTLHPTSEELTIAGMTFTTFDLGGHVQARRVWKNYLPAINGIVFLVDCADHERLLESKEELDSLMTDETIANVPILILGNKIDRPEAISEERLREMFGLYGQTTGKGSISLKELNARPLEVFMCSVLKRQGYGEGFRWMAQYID
# Chain of UniProt Q53S08 (Q53S08 whole entry, looked up): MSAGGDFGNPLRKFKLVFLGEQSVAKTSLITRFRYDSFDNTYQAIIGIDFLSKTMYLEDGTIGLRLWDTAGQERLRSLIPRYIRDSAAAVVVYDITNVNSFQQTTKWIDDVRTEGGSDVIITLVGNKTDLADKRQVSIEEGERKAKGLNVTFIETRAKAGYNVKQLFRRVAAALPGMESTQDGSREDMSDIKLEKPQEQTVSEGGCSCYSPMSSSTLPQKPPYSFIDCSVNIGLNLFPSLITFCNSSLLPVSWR
# Chain of UniProt P31040 (P31040 whole entry, looked up): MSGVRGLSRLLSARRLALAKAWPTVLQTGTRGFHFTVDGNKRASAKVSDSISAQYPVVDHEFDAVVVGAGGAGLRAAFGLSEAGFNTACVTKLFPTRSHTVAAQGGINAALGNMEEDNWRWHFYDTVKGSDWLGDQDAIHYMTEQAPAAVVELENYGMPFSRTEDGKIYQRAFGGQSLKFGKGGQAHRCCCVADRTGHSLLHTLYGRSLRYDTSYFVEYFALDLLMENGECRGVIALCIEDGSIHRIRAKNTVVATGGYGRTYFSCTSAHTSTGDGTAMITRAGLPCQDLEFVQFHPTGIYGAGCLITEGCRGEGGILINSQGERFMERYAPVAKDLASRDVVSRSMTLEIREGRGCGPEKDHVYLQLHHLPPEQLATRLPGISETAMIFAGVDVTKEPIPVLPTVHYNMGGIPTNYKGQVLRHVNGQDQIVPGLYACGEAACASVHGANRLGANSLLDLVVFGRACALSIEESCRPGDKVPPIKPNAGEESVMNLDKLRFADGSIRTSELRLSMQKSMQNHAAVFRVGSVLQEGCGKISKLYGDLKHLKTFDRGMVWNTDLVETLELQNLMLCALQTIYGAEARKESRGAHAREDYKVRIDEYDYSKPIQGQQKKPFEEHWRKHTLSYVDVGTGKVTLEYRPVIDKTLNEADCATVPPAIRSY
Target,log2 fold change (alvocidib),log2 fold change (Tubastatin A),log2 fold change [1],log2 fold change (defactinib),log2 fold change [2],log2 fold change (encorafenib),log2 fold change [3],log2 fold change (alisertib),log2 fold change [4],log2 fold change (gefitinib),log2 fold change (lapatinib),log2 fold change (pictilisib),log2 fold change (crizotinib),log2 fold change [5],log2 fold change (duvelisib),log2 fold change (gandotinib),log2 fold change (tozasertib),log2 fold change (doramapimod),log2 fold change (bafetinib),log2 fold change [6]
SDHA (UniProt P31040),-0.004,-0.012,0,-0.04,0.002,-0.023,-0.04,-0.023,-0.014,-0.031,0.004,-0.011,-0.008,-0.004,0.013,0.03,0.006,0.024,0.026,-0.017
RCOR3 isoform 3 (UniProt Q9P2K3),-0.005,-0.09,-0.002,0.009,-0.014,0.012,0.088,0.003,-0.006,0.026,0.016,0.023,0.011,0.014,-0.029,-0.024,0.009,-0.048,-0.035,0.004
RAF1 isoform 2 (UniProt P04049),0.048,-0.022,0.019,-0.097,-0.001,1.06 (active),0.048,-0.007,0.052,0.022,0.077,0.014,-0.047,0.046,-0.014,-0.118,0.025,0.025,-0.004,-0.016
SCO2 (UniProt O43819),-0.009,0.039,0.073,0.008,-0.007,0.027,-0.607 (active),-0.115,0.046,0.114,0.118,-0.057,0.026,-0.163,0.092,0.048,-0.007,0.002,0.029,0.101
RHAG (UniProt Q02094),-0.133,0.031,0.043,-0.043,0.037,0.016,0.02,-0.004,0.046,-0.051,-0.046,-0.002,-0.038,-0.381 (active),0.113,0.07,0.05,0.032,0.004,0.184
RABL3 (UniProt Q5HYI8),-0.023,-0.193,0.154,0,-0.021,0.02,-0.01,-0.036,-0.038,0.005,0.036,-0.028,-0.102,-0.017,0.198,-0.097,-0.003,0.085,-0.05,0.031
SASS6 (UniProt Q6UVJ0),0.051,-0.104,0.018,0.03,-0.002,0.053,0.085,-0.019,0.005,0.001,0.001,-0.056,-0.01,0.099,-0.018,-0.076,0.004,-0.01,-0.032,-0.054
RNF181 (UniProt Q9P0P0),0,0.021,0.037,0.044,-0.008,0.029,-0.201,-0.011,-0.004,-0.083,0.079,-0.069,0.049,0.057,0.028,-0.042,0.054,0.057,-0.03,0.01
RPS18 (UniProt P62269),-0.057,0.04,-0.021,0.016,0.025,-0.022,0.054,0.013,0.001,-0.032,-0.046,0.006,-0.028,-0.186,-0.019,0.071,0.008,0.026,-0.004,0.094
SAR1B (UniProt Q9Y6B6),0.032,0.176,0.199,0.05,0.147,0.203,0.052,0.128,0.145,0.015,0.122,0.036,-0.056,-0.031,0.004,0.44 (active),-0.005,0.578 (active),-0.079,0.08
RPS9 (UniProt P46781),0.053,0.006,-0.036,-0.064,0.006,-0.022,0.065,0.004,-0.003,-0.033,-0.012,0.009,0.061,0.244 (active),0.006,-0.087,0.016,-0.023,0.034,-0.07
RAB6D (UniProt Q53S08),-0.029,0.078,0.024,0.077,0.087,0.023,-0.034,-0.149,0.062,0.027,0.005,-0.008,-0.036,-0.058,0,0.189,0.015,-0.001,-0.136,0.154
RAB21 (UniProt Q9UL25),0.069,0.034,0.048,-0.025,0.026,0.005,-0.072,0.015,0.013,0.003,-0.028,-0.053,-0.001,0.208,-0.087,-0.112,-0.013,-0.055,-0.059,-0.09
RPL37A (UniProt P61513),0.159,0.024,0.022,-0.045,0.161,0.004,0.021,-0.006,0.004,-0.064,-0.012,-0.01,-0.011,0.312 (active),-0.088,-0.131,-0.087,-0.044,0.02,-0.2
RPL8 (UniProt P62917),0.007,0.023,0.02,0.038,0.104,0.022,-0.046,0.018,-0.008,0.011,-0.005,0.01,0.059,0.147,0.008,-0.072,0.033,-0.038,0.071,-0.051
"RAPGEF2, A0A2R8YGD3",-0.241,0.236 (active),0.017,0.119,0.025,0.017,0.021,0.007,-0.017,-0.042,-0.014,0.015,0.024,-0.431 (active),0.018,0.038,0.014,-0.039,-0.171,0.266
